PubChem BioAssay (NCATS)
Several values for one entry are separate records, joined by “and”; a condition that tells them apart may be missing. Equal values may be shown once. Results filed as inconclusive are left out. More than one record can exist for a structure, and the calls need not agree. Activity calls are given as the source filed them. Unless noted, calls follow the shape of the dose curve; as a rule, active = well fitted curve in either direction with a large enough effect (not every such curve was filed as active); inconclusive = small, poorly fitted or top-dose-only effect, or another doubt; inactive = flat fitted curve, though single readings scatter.

How the values were obtained:
[1] = AP1 Signaling Pathway (AID 357); conditions: ME-180 AP-1-bla reporter, EGF-induced, beta-lactamase ratio, 5 h; at 38 µM (top of the series) unless noted;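 also: ME-180 reporter cells stimulated with EGF at its EC50 level; % is scaled to controls: 0 for no effect and ±100 for the full control effect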
Outline: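 In this screen, ME-180 cells in Opti-MEM with 0.5% dialyzed FBS received EC50 EGF and compound titrations for 5 h. AP-1 reporter beta-lactamase was detected via CCF4 ratio, giving AC50 for positive and negative modulators.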

[2] = target: Cytochrome P450 1A2 (Homo sapiens) (UniProt P05177); experiment: p450-cyp1a2 (AID 410; calls by dose curve; also: potency is read from the fitted curve at half-maximal effect;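 as to activity change, negative = inhibition: -100% = full effect of reference inhibitor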)
Outline: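 Inhibition was calculated relative to 57 uM furafylline (full inhibition). The reaction used human CYP1A2 at 20nM with Luciferin-ME at its Km, 100uM, driven by an NADPH-regenerating system for 60 min at room temperature.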

[3] = NFAT Signaling Pathway (AID 444); conditions: Jurkat NFAT-bla M1, carbachol, beta-lactamase ratio, 5 h; at 38 µM (top of the series) unless noted;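 also: carbachol stimulus at about its EC50 of 1 µM final; % is scaled to controls: 0 for no effect and ±100 for the full control effect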
Outline: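 Jurkat cells carrying an NFAT-driven β-lactamase reporter and co-transfected muscarinic M1 receptor were treated with compound plus carbachol (1 uM final, an EC50 level) for 5 h at 37 °C. CCF4 loading followed for 1 h at RT; 460/530 nm ratio gave %activity.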

[4] = Stat Signaling Pathway (AID 446); conditions: ME-180 SIE beta-lactamase reporter, IL-6 stimulated, 5 h; at 38 µM (top of the series) unless noted;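 also: ME-180 cervical cancer cells given 40 pM IL-6 alongside compound; SIE-controlled beta-lactamase reporter measured as 460/530 nm FRET emission ratio; % is scaled to controls: 0 for no effect and ±100 for the full control effect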
Outline: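 ME-180 cells carrying a SIE-driven beta-lactamase reporter are stimulated with 40 pM IL-6 for 5 h at 37C in the presence of compound. The 460/530 nm FRET substrate ratio is read after 2.5 h at RT. Data are normalised to 300 pM IL-6 and to 125 nM JAK inhibitor controls.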

[5] = target: Glucocorticoid receptor (Homo sapiens) (UniProt P04150); experiment: GR-GFP Redistribution (AID 450;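 active = compounds whose dose series gives a full or clear partial fitted curve of increased nuclear translocation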; also: potency is read from the fitted curve at half-maximal effect); conditions: U2OS GR-GFP nuclear translocation, laser cytometry, 2 h
[6] = target: Glucocorticoid receptor (Homo sapiens) (UniProt P04150); experiment: GR-EFC Redistribution (AID 451; calls by dose curve; also: potency is read from the fitted curve at half-maximal effect); conditions: CHO-K1 GR-EFC translocation, beta-gal luminescence, 2 h
Outline: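 CHO-K1 cells stably expressing nuclear-localized β-gal enzyme acceptor and GR fused C-terminally to the enzyme donor fragment; ligand-driven nuclear translocation restores β-gal by complementation. Compounds titrated up to 46 uM final, 2 h at 37 °C; luminescence read.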

[7] = target: Mitogen-activated protein kinase 10 (Mus musculus) (UniProt Q61831); experiment: JNK3 AlphaScreen Assay (AID 530);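 also: kinase came from lysate of stimulated human HepG2 cells; signal reports phosphorylation of biotinylated GST-cJun 1-79 at Ser73 with 10 µM ATP; % is scaled to controls: 0 for no effect and ±100 for the full control effect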
Outline: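 JNK3 came from HepG2 lysates pre-activated with IL-1beta and TNF-alpha and phosphorylated biotinylated GST-cJun (1-79) at 10 uM ATP, pH 7.6, room temperature. Compounds were titrated. AlphaScreen signal used anti-phospho-cJun (Ser73) antibody.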

Chain of Glucocorticoid receptor (Homo sapiens) (P04150 whole entry, looked up, the tested form may be a part): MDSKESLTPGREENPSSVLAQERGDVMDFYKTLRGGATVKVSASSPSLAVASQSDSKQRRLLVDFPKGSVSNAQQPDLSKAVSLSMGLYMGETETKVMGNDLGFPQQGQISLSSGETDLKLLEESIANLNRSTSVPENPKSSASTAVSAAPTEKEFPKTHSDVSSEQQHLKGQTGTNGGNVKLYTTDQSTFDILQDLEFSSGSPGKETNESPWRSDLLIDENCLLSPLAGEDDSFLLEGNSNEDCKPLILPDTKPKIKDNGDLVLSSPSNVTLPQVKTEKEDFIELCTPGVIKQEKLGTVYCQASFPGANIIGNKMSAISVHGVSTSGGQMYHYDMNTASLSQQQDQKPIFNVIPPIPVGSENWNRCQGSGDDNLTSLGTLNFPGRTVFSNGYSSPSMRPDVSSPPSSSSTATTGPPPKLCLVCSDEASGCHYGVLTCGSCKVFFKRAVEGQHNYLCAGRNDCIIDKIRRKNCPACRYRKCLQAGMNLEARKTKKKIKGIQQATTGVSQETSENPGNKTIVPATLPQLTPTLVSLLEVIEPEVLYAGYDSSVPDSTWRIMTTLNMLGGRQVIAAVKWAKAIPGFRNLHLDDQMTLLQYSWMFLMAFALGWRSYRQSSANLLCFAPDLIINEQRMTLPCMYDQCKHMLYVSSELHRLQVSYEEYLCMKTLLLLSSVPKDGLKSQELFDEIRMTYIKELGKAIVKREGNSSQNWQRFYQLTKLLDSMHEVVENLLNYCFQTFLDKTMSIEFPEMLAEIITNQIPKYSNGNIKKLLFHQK
Chain of Cytochrome P450 1A2 (Homo sapiens) (P05177 whole entry, looked up): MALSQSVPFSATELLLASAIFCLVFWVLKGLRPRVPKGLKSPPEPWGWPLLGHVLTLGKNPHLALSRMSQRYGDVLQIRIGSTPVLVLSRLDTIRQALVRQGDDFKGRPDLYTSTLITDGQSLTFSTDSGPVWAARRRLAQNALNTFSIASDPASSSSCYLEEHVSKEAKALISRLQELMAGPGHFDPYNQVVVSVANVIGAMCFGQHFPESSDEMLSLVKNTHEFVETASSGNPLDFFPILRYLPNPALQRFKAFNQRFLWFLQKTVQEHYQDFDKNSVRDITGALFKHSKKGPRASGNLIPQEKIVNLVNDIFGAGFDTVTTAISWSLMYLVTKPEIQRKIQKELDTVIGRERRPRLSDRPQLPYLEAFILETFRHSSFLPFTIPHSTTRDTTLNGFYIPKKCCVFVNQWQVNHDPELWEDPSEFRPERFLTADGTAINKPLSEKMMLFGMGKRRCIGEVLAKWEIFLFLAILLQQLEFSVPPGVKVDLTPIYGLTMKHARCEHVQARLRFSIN

Nn1nnc2ccccc21
inactive: activity change, negative = inhibition [1] 1.19% | activity change, negative = inhibition [3] 4.59% | activity, negative = inhibition [4] 9.14% | Potency [5] > 46 µM | Potency [6] > 46 µM | outcome [7]
active: Potency [2] 12.6 µM

CCC(=O)N1CCN(C(=O)c2ccccc2)CC1
inactive: activity change, negative = inhibition [1] -5.7% | Potency [2] | activity change, negative = inhibition [3] 3.73% | activity, negative = inhibition [4] 2.58% | Potency [5] > 46 µM | Potency [6] > 46 µM | outcome [7]

CCCCCCCCCCCCCCC[C@H](O)[C@H](N)CO
inactive: activity change, negative = inhibition [1] 5.73% | Potency [2] | activity change, negative = inhibition [3] 0.212% | Potency [5] > 46 µM | Potency [6] > 46 µM

Cc1nc2c(OCc3ccccc3)cccn2c1CC#N
active: Potency [2] 2 µM and 398 nM
inactive: activity change, negative = inhibition [1] -13% | activity change, negative = inhibition [3] 4.14% | activity, negative = inhibition [4] -13.9% | Potency [5] > 46 µM | Potency [6] > 46 µM | outcome [7]

CCCc1c(OCCCOc2ccc(OCC(=O)O)cc2)ccc(C(C)=O)c1O
active: Potency [2] 31.6 µM
inactive: activity change, negative = inhibition [1] -9.01% | activity change, negative = inhibition [3] -26.4% | activity, negative = inhibition [4] 11.2% | Potency [5] > 46 µM | Potency [6] > 46 µM | outcome [7]

CCN(c1nc(N)c(C(=O)N=C(N)N)nc1Cl)C(C)C
active: Potency [2] 2 µM
inactive: activity change, negative = inhibition [1] 29.9% | activity change, negative = inhibition [3] -3.34% | activity, negative = inhibition [4] -24.1% | Potency [6] > 46 µM | outcome [7]

CC(=O)N[C@@H](Cc1c[nH]c2ccccc12)C(=O)OCc1cc(C(F)(F)F)cc(C(F)(F)F)c1
active: Potency [2] 31.6 µM
inactive: activity change, negative = inhibition [1] 10.1% | activity change, negative = inhibition [3] 19.5% | activity, negative = inhibition [4] 1.93% | Potency [5] > 46 µM | Potency [6] > 46 µM | outcome [7]

C=CC[C@H](N)C(=O)O
inactive: activity change, negative = inhibition [1] 12.7% | Potency [2] | activity change, negative = inhibition [3] 2.66% | activity, negative = inhibition [4] 7.83% | Potency [5] > 46 µM | Potency [6] > 46 µM | outcome [7]

C[C@](Cc1ccc(O)c(O)c1)(NN)C(=O)O
active: Potency [2] 31.6 µM
inactive: activity change, negative = inhibition [1] -13.3% | activity change, negative = inhibition [3] 8.6% | Potency [5] > 46 µM | Potency [6] > 46 µM

O=C(O)Cc1c[nH]c2ccc(O)cc12
inactive: activity change, negative = inhibition [1] 21.9% | Potency [2] | activity change, negative = inhibition [3] 6.87% | Potency [5] > 46 µM | Potency [6] > 46 µM | outcome [7]

N=C(N)SCCN
inactive and 31.6 µM (active): Potency [2]
inactive: activity change, negative = inhibition [1] 3.17% | activity change, negative = inhibition [3] -0.506% | Potency [5] > 46 µM | Potency [6] > 46 µM | outcome [7]

Cc1cc2c(cc1Cl)N(C(=O)Nc1ccnc3ccccc13)CC2
inactive: activity change, negative = inhibition [1] -29.6% | activity change, negative = inhibition [3] 4.5% | Potency [5] > 46 µM | Potency [6] > 46 µM | outcome [7]

NCCCNCCCCNCCCN
inactive and 15.8 µM (active): Potency [2]
inactive: activity change, negative = inhibition [1] 11.4% | activity, negative = inhibition [4] -4.41% | Potency [5] > 46 µM | Potency [6] > 46 µM

Cc1ccc2c(c1)C(N1CCN(C)CC1)=Nc1cccnc1N2
inactive: activity change, negative = inhibition [1] 22.6% | activity, negative = inhibition [4] 0.822% | Potency [5] > 46 µM | Potency [6] > 46 µM | outcome [7]

CC(=O)NNC(=O)N1Cc2ccccc2Oc2ccc(Cl)cc21
inactive: activity change, negative = inhibition [1] -8.52% | activity change, negative = inhibition [3] 13.5% | Potency [5] > 46 µM | Potency [6] > 46 µM

OC1(c2ccc(Cl)cc2)CCN(Cc2c[nH]c3ccccc23)CC1
inactive: activity change, negative = inhibition [1] 6.53% | activity change, negative = inhibition [3] 8.51% | Potency [5] > 46 µM | Potency [6] > 46 µM | outcome [7]
active: Potency [2] 15.8 µM and 31.6 µM

N[C@@H](Cc1c[nH]c2ccccc12)C(=O)O
inactive: activity change, negative = inhibition [1] 4% | activity change, negative = inhibition [3] -12.3% | activity, negative = inhibition [4] -9.87% | Potency [5] > 46 µM | Potency [6] > 46 µM

O=c1[nH]c(=O)c2nc3ccccc3nc2[nH]1
active: Potency [2] 12.6 µM
inactive: activity change, negative = inhibition [1] -6.22% | activity change, negative = inhibition [3] 0.27% | Potency [5] > 46 µM | Potency [6] > 46 µM | outcome [7]

O=C(O)/C=C/c1ccc(O)c(O)c1
inactive: activity change, negative = inhibition [1] 5.87% [at 17.2 µM] | activity change, negative = inhibition [3] -10.8% [at 17.2 µM] | activity, negative = inhibition [4] -8.31% [at 17.2 µM] | Potency [5] > 20.6 µM

CCN(CC)CCCCCCCCOC(=O)c1cc(OC)c(OC)c(OC)c1
inactive: activity change, negative = inhibition [1] 20.2% | Potency [2] | Potency [5] > 46 µM | Potency [6] > 46 µM | outcome [7]
active: activity change, negative = inhibition [3] -83.6%

NC1(C(=O)O)CC1
inactive: activity change, negative = inhibition [1] 11.9% | activity change, negative = inhibition [3] -11.2% | Potency [5] > 46 µM | Potency [6] > 46 µM | outcome [7]

CC(C)NCC(O)COc1ccc(CC(N)=O)cc1 (configuration not stated)
inactive: activity change, negative = inhibition [1] 5.57% [at 17.2 µM] | activity, negative = inhibition [4] 14% [at 17.2 µM]

N[C@@H](Cc1ccc(O)c(I)c1)C(=O)O
inactive: activity change, negative = inhibition [1] 9.71% [at 17.2 µM] | activity change, negative = inhibition [3] -2.26% [at 17.2 µM] | activity, negative = inhibition [4] 5.15% [at 17.2 µM] | Potency [5] > 20.6 µM
